{
  "source": "PubChem BioAssay (NCATS)",
  "note": "Inconclusive results are not listed. Calls of active or inactive are those of the source. Calls come from the whole dose curve; as a rule, active = well fitted cell-killing curve with a large enough effect; inconclusive = small, poorly fitted or top-dose-only effect, or effect the other way; inactive = no such curve, though single readings can be large or run the other way. Potency is the fitted concentration of half-maximal effect.",
  "data": [
    {"test": "Quantitative highthroughput screen to assess conditional lethalithy of SEM cells grown in RPMI1640 with dialyzed fetal bovine serum (RPMI+ds) (AID 1963884); note: nearly all actives have a fitted effect of over 35% in size", "conditions": "SEM B-ALL cells, RPMI+dialyzed FBS, CellTiter-Glo viability, 48 h; series mostly up to 45.8 µM; viability: at the top concentration", "source_text": "Assay Provider: Jason Cantor Ph.D.\nDepartment of Biochemistry\nUniversity of Wisconsin-Madison, Madison, WI, USA\nChemical screening studies have identified drug sensitivities across hundreds of cancer cell lines but most putative therapeutics fail to translate. Discovery and development of drug candidates in models that more accurately reflect nutrient levels in human blood is a major challenge. Here we performed high-throughput screens in conventional versus Human Plasma-Like Medium (HPLM) to identify compounds that were \"missed\" when screening using the artificial culture condition. Sets of conditional anticancer compounds spanned phases of clinical development and included non-oncology drugs were assessed. […] We also traced conditional phenotypes for several chemotherapeutics to availability of HPLM-specific metabolites and confirmed others for compounds whose reported targets are encoded by nonessential genes. Our findings establish generalizable strategies for exploiting conditional lethality in HPLM to reveal therapeutic candidates and mechanisms of action in cancer cells.\nDescribed herein are the results of each viability screens against three cell lines: NOMO1 (an acute myeloid leukemia cell line); P12-Ichikawa (a T-cell acute lymphoblastic leukemia); and SEM (a B-cell ALL). Each assay was screened using 3 different cell culture media: homemade human plasma-Like medium with 10% dialyzed fetal bovine serum (HPLM+ds); RPMI1640 with 10% untreated FBS and 5mM glucose (RPMI+s); and RPMI1640 with 10% dialyzed fetal bovine serum and 5 mM glucose (RPMI+ds).\nPROTOCOL TABLE (as described by Inglese J, Shamu CE and Guy RK. 2007)\nSEQUENCE No. (e.g., 1, 2, 3, etc.); […] (e.g., Cells, Incubation, Reagent, etc.); VALUE and DESCRIPTION.\n1; Cells; 5 uL; white, solid bottom 1536-well Greiner assay plate.\n2; Compounds; 23 nL; Kalypsis pin tool (Wako USA) equipped with a 1536-well pin head to transfer to the assay plates.\n3; Incubation; 48 hours; 37C incubation.\n4; Reagent; 3 uL; CellTiter Glo (Promega).\n5; Incubation; 5 min, room temperature\n6; Detection; Luminescence, Viewlux PerkinElmer.\nNOTES (numbers refer to Sequence numbers above)\n1. Briefly, 5 ul of cell reagent was dispensed using a Multidrop Combi Dispenser. The NOMO1 and SEM cells were plated at 500 cells/well and the P12-Ichikawa line at 1000 cells/well.\n2. After seeding the cells, 23 nL of MIPE 4.1 library compounds (in DMSO) were added to each plate using a Kalypsys 1536 Pintool dispenser. Bortezomib at final concentration of […] and DMSO were added to each plate as positive and negative controls respectively. For each screen, MIPE 4.1 compounds were added over an eleven-point concentration range […] in 3-fold dilutions.\n3. Each plate was covered with a stainless steel gasketed lid to prevent evaporation and incubated for 48 hour at 37C, 95% relative humidity, and 5% CO2.\n4-5. Three microliter CellTilter-GloTM luminescent substrate mix (Promega) reagent was added to the assay plate and incubated at room temperature for 5 min.\n6. The luminescence signal was measured using a ViewLux (PerkinElmer) multiplate reader with a 2 second exposure time per plate. Data for each compound were normalized as percent viability such that measurements for DMSO and the empty well controls in each plate were defined as 100% and 0%, respectively.", "values": [
      {"smiles": "COCCOc1nc(-c2ccc(Cl)c(Cl)c2)n(-c2ccc(NC(=O)CCl)cc2)n1", "viability": "88.7% (inactive)"},
      {"smiles": "Cc1ccccc1C(C(=O)NC1CCCCC1)N(C(=O)CNc1ccc(C#N)cc1)c1cccc(F)c1", "note": "(stereo not given)", "viability": "98.9% (inactive)"},
      {"smiles": "Cc1ccc(C(=O)N(CCCN)[C@@H](c2nc3cc(Cl)ccc3c(=O)n2Cc2ccccc2)C(C)C)cc1", "Potency": "0.0013 µM (active)"},
      {"smiles": "Cc1cnc(NC(=O)Nc2cc(Br)c(C)cc2OC[C@@H]2CNCCO2)cn1", "Potency": "0.59 µM (active)"},
      {"smiles": "COC(=O)C1=C(C)NC(C)=C(C(=O)OCCCN2CCC(c3ccccc3)(c3ccccc3)CC2)C1c1cccc([N+](=O)[O-])c1", "note": "(stereo not given)", "viability": "104% (inactive)"},
      {"smiles": "CC(C)C[C@H](NC(=O)CNC(=O)c1cc(Cl)ccc1Cl)B1OC(=O)CC(CC(=O)O)(C(=O)O)O1", "note": "(stereo not given in full)", "Potency": "0.118 µM (active)"},
      {"smiles": "O=C(NCC1CN(c2ccc(N3CCOCC3=O)cc2)C(=O)O1)c1ccc(Cl)s1", "note": "(stereo not given)", "viability": "101% (inactive)"},
      {"smiles": "O=c1cc(-c2cccc3c2Sc2ccccc2S3)oc(N2CCOCC2)c1", "viability": "98.1% (inactive)"},
      {"smiles": "CN(C)c1nc(Cc2ccc(NC(=O)c3ccc4ccccc4c3)cc2)nc(Cl)c1CC(=O)O", "viability": "104% (inactive)"},
      {"smiles": "O=C(CCCCCCC(=O)Nc1ccc([C@H]2O[C@@H](CSc3nc(-c4ccccc4)c(-c4ccccc4)o3)C[C@@H](c3ccc(CO)cc3)O2)cc1)NO", "Potency": "6.62 µM (active)"},
      {"smiles": "CN(Cc1cc(Br)cc(Br)c1N)C1CCCCC1", "viability": "89.4% (inactive)"},
      {"smiles": "CC(C)N(CC[C@H](c1ccccc1)c1cc(CO)ccc1O)C(C)C", "viability": "96.1% (inactive)"},
      {"smiles": "Cc1ncc([N+](=O)[O-])n1CCO", "viability": "103% (inactive)"},
      {"smiles": "Clc1cccc(-n2nnnc2NCc2ccccc2Oc2ccccn2)c1Cl", "viability": "83.7% (inactive)"},
      {"smiles": "CC1(C)[C@H](O[C@H]2O[C@H](C(=O)O)[C@@H](O)[C@H](O)[C@H]2O[C@@H]2O[C@H](C(=O)O)[C@@H](O)[C@H](O)[C@H]2O)CC[C@@]2(C)[C@H]1CC[C@]1(C)[C@H]2C(=O)C=C2[C@H]3C[C@@](C)(C(=O)O)CC[C@]3(C)CC[C@]21C", "viability": "92.8% (inactive)"},
      {"smiles": "COc1cc2c(N3CCN(C(=O)Nc4ccc(OC(C)C)cc4)CC3)ncnc2cc1OCCCN1CCCCC1", "Potency": "0.132 µM (active)"},
      {"smiles": "Nc1ccc(C(=O)Nc2cccc(-c3nc(N4CCOCC4)c4oc5ncccc5c4n3)c2)cn1", "Potency": "20.9 µM (active)"},
      {"smiles": "O=C(CCCCCCC(=O)Nc1ccccc1)NO", "Potency": "3.32 µM (active)"},
      {"smiles": "CCNC(=O)c1cc2c(-c3cc(OCCN4CCCC4)c(Cl)cc3Cl)nc(N)nc2s1", "Potency": "2.35 µM (active)"},
      {"smiles": "Cc1cc(Nc2cc(NC(=O)c3c(Cl)cccc3Cl)ccn2)nc(N)n1", "Potency": "1.05 µM (active)"},
      {"smiles": "CCN(c1ccccc1)c1cc(NC)[n+](C)c(C)n1", "viability": "101% (inactive)"},
      {"smiles": "CCCCCCCCCCCCCCCC(=O)OC[C@@H](NC(=O)C(Cl)Cl)[C@H](O)c1ccc([N+](=O)[O-])cc1", "viability": "98.1% (inactive)"},
      {"smiles": "Cc1cc(C2CCCCC2)n(O)c(=O)c1", "Potency": "13.2 µM (active)"},
      {"smiles": "O=C(CCCCCCNC(=O)c1cnc(N(c2ccccc2)c2ccccc2)nc1)NO", "Potency": "7.43 µM (active)"},
      {"smiles": "CC(C)C(=O)Nc1ccc([N+](=O)[O-])c(C(F)(F)F)c1", "viability": "88.6% (inactive)"},
      {"smiles": "CCNC(=O)Nc1ccc(Oc2ncnc(N)c2C=NOC)cc1Cl", "Potency": "0.935 µM (active)"},
      {"smiles": "CN[C@H]1[C@@H](O)[C@@H]2O[C@@H]3O[C@H](C)CC(=O)[C@]3(O)O[C@@H]2[C@@H](NC)[C@H]1O", "viability": "92.1% (inactive)"},
      {"smiles": "CN(C)c1ccccc1CN1CCCN(Cc2ccccc2N(C)C)C1c1ccncc1", "viability": "86.6% (inactive)"},
      {"smiles": "C[C@]12C=CC(=O)N[C@@H]1CC[C@H]1[C@H]3CC[C@@H](C(=O)Nc4cc(C(F)(F)F)ccc4C(F)(F)F)[C@@]3(C)CC[C@@H]12", "viability": "94.5% (inactive)"},
      {"smiles": "NC(=O)c1cnccn1", "viability": "88% (inactive)"},
      {"smiles": "CC(C)NC[C@@H](C(=O)N1CCN(c2ncnc3c2[C@H](C)C[C@H]3O)CC1)c1ccc(Cl)cc1", "Potency": "0.296 µM (active)"},
      {"smiles": "CCn1cc(C(=O)O)c(=O)c2cc(F)c(N3CCNCC3)nc21", "viability": "94.9% (inactive)"},
      {"smiles": "CC=C1C2C=C(C)CC1(N)c1ccc(=O)[nH]c1C2", "note": "(stereo not given)", "viability": "104% (inactive)"},
      {"smiles": "Cc1cccc(-c2[nH]c(C(C)(C)C)nc2-c2ccc3c(c2)OCO3)n1", "Potency": "9.35 µM (active)"},
      {"smiles": "Cn1cc(-c2ccc3ncc(Cc4ccc5ncccc5c4)n3n2)cn1", "Potency": "10.5 µM (active)"},
      {"smiles": "CCCCCCOC(=O)N=C(N)c1ccc(NCc2nc3cc(C(=O)N(CCC(=O)OCC)c4ccccn4)ccc3n2C)cc1", "viability": "70.6% (inactive)"},
      {"smiles": "Cc1cccc(-c2[nH]c(C(C)(C)C)nc2-c2ccc3nccnc3c2)n1", "Potency": "18.7 µM (active)"},
      {"smiles": "COCCCN1CCC(NC(=O)c2cc(Cl)c(N)c3c2OCC3)CC1", "viability": "88.6% (inactive)"},
      {"smiles": "CC(O)(C#Cc1ccc2c(c1)N(c1nc(N)ncc1Cl)CC2)c1nccs1", "note": "(stereo not given)", "viability": "51.5% (inactive)"},
      {"smiles": "C=C1C(=O)O[C@H]2[C@@H]1CCC(C)=CCC[C@@]1(C)O[C@@H]21", "Potency": "1.48 µM (active)"}
    ]}
  ]
}
